In PubChem BioAssay (Tox21) one finds Potency and outcome data, which are given here for ten compounds.

Results filed as inconclusive are left out. Active and inactive are the calls of the source. Unless noted, calls follow the shape of the dose curve; as a rule, active = well fitted curve in the direction sought with a large enough effect in the repeat runs; inconclusive = weak or mixed curves; inactive = no such curve, though single readings can be large; an effect the other way counts as inactive or inconclusive.

In test [1] the target is Thyrotropin receptor (Homo sapiens) (UniProt P16473). Briefly: qHTS assay to identify small molecule antagonists of the thyroid stimulating hormone receptor (TSHR) signaling pathway (AID 1259385; calls by dose curve; also: nearly all actives have a fitted effect of over 20% in size). A digest of the protocol: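 Antagonist mode: compound-treated TSHR-expressing HEK293 cells were stimulated with 1.5 ng/mL TSH (final) in presence of Ro20-1724 for 30 min at RT. HTRF cAMP detection after 1 h; each compound tested at 15 concentrations, triplicate.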
For orientation: qHTS replaces the single test concentration by a dilution series.

Test [2] can be described thus: qHTS assay to identify small molecule agonists of the estrogen receptor alpha (ER-alpha) signaling pathway in the presence of an antagonist - cell viability counter screen (AID 1259386). Also: nearly all actives have a fitted effect of over 30% in size. Also: potency is read from the fitted curve at half-maximal effect. The method, boiled down: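 Compounds tested at 15 concentrations for 22 h at 37C alongside 10.0nM (final) ICI-182,780 antagonist, in VM7Luc4E2 cells grown in phenol red-free, charcoal-stripped medium. Viability read by CellTiter-Fluor fluorescence after 1 h reagent incubation.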

The nature of test [3]: qHTS assay to identify small molecule antagonists of the progesterone receptor (PR) signaling pathway - cell viability counter screen (AID 1346798). Also: nearly all actives have a fitted effect of over 50% in size. Also: potency is read from the fitted curve at half-maximal effect. The method, boiled down: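 In the same plates used for the beta-lactamase readout, cell viability of compound- and R5020-treated PR-UAS-bla HEK293T cells (16 hr, 37C) was assessed by CellTiter-Glo luminescence.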
Test [4] in a line: qHTS assay to identify small molecule agonists of the progesterone receptor (PR) signaling pathway - cell viability counter screen (AID 1346799; calls by dose curve; also: nearly all actives have a fitted effect of over 45% in size; also: potency is read from the fitted curve at half-maximal effect). A digest of the protocol: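 Multiplexed viability read: CellTiter-Glo luminescence, 30 min RT, following LiveBLAzer FRET measurement on PR-UAS-bla HEK293T cells exposed to compounds 16 hr.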
Test [5] in a line: qHTS assay to identify small molecule antagonists of the TGF-beta/Smad signaling pathway - cell viability counter screen (AID 1346824). Also: nearly all actives have a fitted effect of over 50% in size. A digest of the protocol:
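Cytotoxicity counter-screen run in the same wells as the beta-lactamase Smad reporter read: CellTiter-Glo luminescence after 30 min at room temperature. HEK 293T SBE-bla cells had 5 hr compound exposure at 37 C with TGF-beta1 (0.25 ng/mL stock).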

The nature of test [6]: qHTS assay to identify small molecule agonists of the TGF-beta/Smad signaling pathway - cell viability counter screen (AID 1346829). Also: top concentration of the series differs between compounds; nearly all actives have a fitted effect of over 45% in size. The method, boiled down: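 In parallel with the Smad reporter read, viability of HEK 293T cells stably carrying SBE-bla is quantified by ATP luminescence following 5 hr compound treatment.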
The nature of test [7]: qHTS assay to identify small molecule agonists of the TGF-beta/Smad signaling pathway (AID 1346859; active = well fitted activation curve with a large enough effect in the signal ratio in the repeat runs, not every such curve was filed as active; the % refers to the signal ratio; also: series mostly up to about 77 µM). A digest of the protocol: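 Screening used HEK 293T SBE-bla cells at 4,000/well. Test agents: 5 hr, 37 C. Detection: FRET substrate, 2 hr RT, then excitation 405 nm with emissions at 460 and 530 nm.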
In test [8] the target is Thyrotropin-releasing hormone receptor (Homo sapiens) (UniProt P34981). The test can be described thus: qHTS assay to identify small molecule antagonists of the thyrotropin-releasing hormone receptor (TRHR) signaling pathway (AID 1346877; active = well fitted inhibition curve with a large enough effect in the repeat runs, not every such curve was filed as active; also: series mostly up to about 51 µM). A digest of the protocol:
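Antagonist mode: after a 5 min room-temperature compound exposure, cells were stimulated with 1 nM (final) TRH. Dye-loaded TRHR-HEK293 cells were used, and calcium-dependent fluorescence was followed for 3 min, with 15-point titrations run in triplicate.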

The nature of test [9]: Caspase-3/7 induction in HepG2 cells by small molecules, qHTS assay (AID 1346978). Also: nearly all actives have a fitted effect of over 15% in size. The method, boiled down: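 Caspase-3/7 induction was measured by Caspase-Glo 3/7 luminescence (30 min, room temperature) after a 17 hr compound exposure of wild-type HepG2 cells seeded at 2,000 per well and pre-incubated 5 hr.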
Test [10] in a line: Caspase-3/7 induction in CHO-K1 cells by small molecules, qHTS cell viability counter screen (AID 1346979). Also: nearly all actives have a fitted effect of over 35% in size. Also: potency is read from the fitted curve at half-maximal effect. A digest of the protocol:
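Following a 5hr settling period, CHO-K1 cells at 1,500 per well received DMSO-dissolved compounds. Cell viability was quantified 16hr later by CellTiter-Fluor fluorescence, measured after 1hr with reagent at 37C.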

A short description of test [11]: Caspase-3/7 induction in CHO-K1 cells by small molecules, qHTS assay (AID 1346980). Also: nearly all actives have a fitted effect of over 15% in size. The method, boiled down:
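Luminescent Caspase-Glo 3/7 read (30min, room temperature) quantified apoptosis induction. Cells were wild-type CHO-K1, treated with compound for 17hr at 37 C and 5% CO2.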

Test [12] can be described thus: Caspase-3/7 induction in HepG2 cells by small molecules, qHTS cell viability counter screen (AID 1346981). Also: nearly all actives have a fitted effect of over 30% in size. Also: potency is read from the fitted curve at half-maximal effect. A digest of the protocol: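 CellTiter-Fluor fluorescence measured viability in the same wells used for Caspase-Glo 3/7. HepG2 (wild type) at 2,000 cells/well were pre-incubated 5 hr, dosed, and given reagent at 16 hr, with 1 hr further at 37C.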
Test [13] addresses Progesterone receptor (Homo sapiens) (UniProt P06401). The test can be described thus: qHTS assay to identify small molecule agonists of the progesterone receptor (PR) signaling pathway (AID 1346784; calls by dose curve; also: nearly all actives have a fitted effect of over 30% in size). A digest of the protocol: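 Reporter assay, GripTite PR-UAS-bla HEK 293T cells: 16 hr exposure to DMSO-dissolved compounds at 37C, 5% CO2, in steroid-depleted (2% charcoal-stripped FBS) medium; beta-lactamase measured by FRET fluorescence.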

For test [14], the target named is Thyrotropin-releasing hormone receptor (Homo sapiens) (UniProt P34981). The test can be described thus: qHTS assay to identify small molecule agonists of the thyrotropin-releasing hormone receptor (TRHR) signaling pathway (AID 1346891; calls by dose curve; also: series mostly up to about 58 µM). The method, boiled down:
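Readout was intracellular calcium fluorescence in TRHR-Hek293 cells. Cells were incubated 18 h, dye-loaded 2 h at 37 °C, and treated with compound in agonist mode.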

Test [15] can be described thus: Human pregnane X receptor (PXR) small molecule agonists, qHTS cell viability counter screen (AID 1346977). Also: nearly all actives have a fitted effect of over 50% in size. The method, boiled down:
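In each well, the PXR reporter HepG2 line was checked for viability: CellTiter-Fluor reagent added 23hr post-dosing, fluorescence read after 1hr incubation at 37C.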

Test [16] deals with Nuclear receptor subfamily 1 group I member 2 (Homo sapiens) (UniProt O75469). Briefly: Human pregnane X receptor (PXR) small molecule agonists, qHTS assay (AID 1346982). Also: nearly all actives have a fitted effect of over 35% in size. Also: potency is read from the fitted curve at half-maximal effect. The method, boiled down:
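Agonist mode: luminescence from ONE-Glo after 24 h compound exposure at 37C in HepG2 cells carrying hPXR-responsive CYP3A4 luciferase, plated in charcoal-stripped serum medium 5 h beforehand.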

Sequence of Nuclear receptor subfamily 1 group I member 2 (Homo sapiens) (O75469 whole entry, looked up): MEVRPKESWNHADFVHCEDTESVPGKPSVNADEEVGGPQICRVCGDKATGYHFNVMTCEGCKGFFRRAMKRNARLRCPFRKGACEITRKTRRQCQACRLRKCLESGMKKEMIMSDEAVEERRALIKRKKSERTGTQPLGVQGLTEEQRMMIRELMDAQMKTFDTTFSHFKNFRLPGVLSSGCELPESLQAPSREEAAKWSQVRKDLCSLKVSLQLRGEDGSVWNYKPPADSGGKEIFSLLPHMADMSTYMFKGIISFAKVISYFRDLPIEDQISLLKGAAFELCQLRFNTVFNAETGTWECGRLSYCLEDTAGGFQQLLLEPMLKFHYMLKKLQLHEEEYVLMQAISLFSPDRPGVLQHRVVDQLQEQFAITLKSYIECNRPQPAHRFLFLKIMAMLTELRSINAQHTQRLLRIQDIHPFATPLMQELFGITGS
Sequence of Thyrotropin-releasing hormone receptor (Homo sapiens) (P34981 whole entry, looked up): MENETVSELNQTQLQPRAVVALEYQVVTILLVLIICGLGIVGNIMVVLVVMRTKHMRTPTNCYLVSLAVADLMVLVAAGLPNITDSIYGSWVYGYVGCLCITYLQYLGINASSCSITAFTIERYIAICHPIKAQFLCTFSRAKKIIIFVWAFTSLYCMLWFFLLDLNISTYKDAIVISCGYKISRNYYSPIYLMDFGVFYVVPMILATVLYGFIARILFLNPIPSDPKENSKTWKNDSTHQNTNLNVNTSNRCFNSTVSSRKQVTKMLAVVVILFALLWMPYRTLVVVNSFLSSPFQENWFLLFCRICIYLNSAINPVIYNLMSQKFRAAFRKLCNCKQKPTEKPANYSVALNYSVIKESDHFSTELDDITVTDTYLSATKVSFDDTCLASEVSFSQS
Sequence of Progesterone receptor (Homo sapiens) (P06401 whole entry, looked up): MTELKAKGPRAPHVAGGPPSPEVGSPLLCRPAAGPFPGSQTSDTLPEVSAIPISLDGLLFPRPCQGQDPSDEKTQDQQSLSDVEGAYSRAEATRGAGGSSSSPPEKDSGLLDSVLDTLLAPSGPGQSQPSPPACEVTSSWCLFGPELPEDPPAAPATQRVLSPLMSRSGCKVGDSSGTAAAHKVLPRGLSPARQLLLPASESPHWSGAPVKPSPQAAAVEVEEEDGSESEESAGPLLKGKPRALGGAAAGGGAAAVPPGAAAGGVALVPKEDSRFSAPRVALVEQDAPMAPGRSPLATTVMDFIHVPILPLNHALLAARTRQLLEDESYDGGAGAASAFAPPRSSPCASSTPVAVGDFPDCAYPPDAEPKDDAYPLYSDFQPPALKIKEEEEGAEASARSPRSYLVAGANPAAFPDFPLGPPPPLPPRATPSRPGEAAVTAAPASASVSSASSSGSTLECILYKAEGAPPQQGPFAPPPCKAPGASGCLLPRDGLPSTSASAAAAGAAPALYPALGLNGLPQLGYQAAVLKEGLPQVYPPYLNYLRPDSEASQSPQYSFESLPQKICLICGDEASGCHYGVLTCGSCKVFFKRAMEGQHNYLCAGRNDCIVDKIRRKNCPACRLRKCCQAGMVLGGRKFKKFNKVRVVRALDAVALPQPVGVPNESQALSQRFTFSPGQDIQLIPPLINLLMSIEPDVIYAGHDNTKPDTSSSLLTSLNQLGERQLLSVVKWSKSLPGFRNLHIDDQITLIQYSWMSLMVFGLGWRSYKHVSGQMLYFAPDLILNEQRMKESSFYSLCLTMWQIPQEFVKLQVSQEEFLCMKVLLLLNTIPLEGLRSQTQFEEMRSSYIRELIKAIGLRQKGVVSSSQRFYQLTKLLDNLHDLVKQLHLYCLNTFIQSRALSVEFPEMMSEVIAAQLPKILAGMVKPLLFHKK
Sequence of Thyrotropin receptor (Homo sapiens) (P16473 whole entry, looked up): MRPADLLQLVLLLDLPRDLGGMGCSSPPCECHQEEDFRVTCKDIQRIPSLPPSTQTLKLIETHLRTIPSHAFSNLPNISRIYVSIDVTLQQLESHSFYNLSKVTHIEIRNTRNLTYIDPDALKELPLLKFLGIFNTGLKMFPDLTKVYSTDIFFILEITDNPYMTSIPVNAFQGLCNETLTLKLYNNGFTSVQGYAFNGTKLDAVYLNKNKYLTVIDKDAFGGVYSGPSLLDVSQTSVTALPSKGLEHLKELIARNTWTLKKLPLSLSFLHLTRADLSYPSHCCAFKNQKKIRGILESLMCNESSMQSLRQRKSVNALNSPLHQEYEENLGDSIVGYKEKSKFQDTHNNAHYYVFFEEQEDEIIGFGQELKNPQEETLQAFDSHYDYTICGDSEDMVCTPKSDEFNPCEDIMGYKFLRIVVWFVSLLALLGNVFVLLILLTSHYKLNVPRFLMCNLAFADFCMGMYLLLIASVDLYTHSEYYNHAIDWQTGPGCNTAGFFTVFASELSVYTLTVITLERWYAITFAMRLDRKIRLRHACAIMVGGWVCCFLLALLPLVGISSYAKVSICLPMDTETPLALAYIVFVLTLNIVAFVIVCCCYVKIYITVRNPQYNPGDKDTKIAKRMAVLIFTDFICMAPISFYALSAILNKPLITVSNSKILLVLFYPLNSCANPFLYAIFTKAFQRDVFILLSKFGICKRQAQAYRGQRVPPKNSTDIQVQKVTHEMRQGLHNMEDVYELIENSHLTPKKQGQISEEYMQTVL

In the case of `NS(=O)(=O)C(F)(F)C(F)(F)C(F)(F)C(F)(F)C(F)(F)C(F)(F)C(F)(F)C(F)(F)F`, the Potency result in test [1], in test [2], in test [4], in test [5], in [6] and in test [8] was “inactive” each time. The Potency result in test [9], in test [10], in test [11] and in test [12] was “inactive” each time. Also, the Potency in test [3] was 9.69 µM (active). In [7], the compound was classed as inactive.

Turning to `CCOP(=S)(OCC)SCSCC`, the Potency result in [1], in test [2], in test [13], in [3], in test [4] and in test [5] was “inactive” in each case. For the same compound, the Potency result in [8], in test [14], in [15], in test [9], in test [10] and in test [11] was “inactive” each time. The Potency result in test [12] and in test [16] was “inactive” in each case. In addition, the compound was called inactive in test [7].

Take `OCCCBr`: the Potency entry in test [1], in test [2], in test [13], in test [5], in test [8] and in [14] was “inactive” each time. Also, the Potency result in test [15], in test [9], in test [10], in test [11] and in test [16] was “inactive” each time. Besides, the call in [7] was inactive.

Regarding `CCc1ccc(C(=O)NN(C(=O)c2cc(C)cc(C)c2)C(C)(C)C)cc1`, the Potency entry in test [1], in test [13], in test [3], in test [5], in [6] and in test [14] was “inactive” each time. Also, the Potency entry in test [15], in test [9], in test [11] and in test [16] was “inactive” each time. For the same compound, the values for the Potency in test [2], in test [10] and in [12] were 5.45 µM (active), 27.3 µM (active) and 9.69 µM (active), respectively. In addition, the compound was classed as inactive in test [7].

Turning to `CCCN(CCCl)c1c([N+](=O)[O-])cc(C(F)(F)F)cc1[N+](=O)[O-]`, the Potency result in test [1], in [2], in [13], in test [4], in test [5] and in [6] was “inactive” throughout. In addition, the Potency result in test [8], in test [14], in test [15], in test [9], in test [10] and in test [11] was “inactive” throughout. Moreover, the Potency entry in test [12] is “inactive”. For the same compound, in [7], the call was inactive. Besides, the Potency in [16] was 21.7 µM (active).

As for `c1cc2ccc3cccc4ccc(c1)c2c34`, the Potency entry in test [1], in [2], in test [13], in test [6], in test [14] and in test [15] was “inactive” in each case. Further, the Potency result in [9] and in test [11] was “inactive” in each case. Moreover, the Potency in [4] is 28.6 µM (active). Moreover, the compound was called inactive in [7].

For the compound `Nc1ccc([N+](=O)[O-])cc1[N+](=O)[O-]`, the Potency result in [1], in test [13], in test [4], in test [5], in [6] and in test [9] was “inactive” throughout. In addition, the Potency entry in [11] and in [16] was “inactive” each time. For the same compound, the Potency in test [2] is 53.1 µM (active); in test [10], 47.3 µM (active); in test [12], 47.3 µM (active). Further, the compound was called inactive in test [7].

Turning to `CNP(=O)(OC)Oc1ccc(C(C)(C)C)cc1Cl` (stereo not drawn), the Potency result in test [1], in test [2], in test [13], in test [5], in test [6] and in test [8] was “inactive” in each case. Also, the Potency result in [15], in test [9], in test [11] and in test [12] was “inactive” throughout. Moreover, the outcome in test [7] was inactive.

With `CC1(C)[C@H](C=C(Cl)Cl)[C@@H]1C(=O)O[C@@H](C#N)c1cccc(Oc2ccccc2)c1`, the Potency result in test [1], in [2], in test [13], in test [3], in test [5] and in [6] was “inactive” in each case. For the same compound, the Potency result in [8], in test [14], in test [15], in [9], in [10] and in [11] was “inactive” throughout. Moreover, the Potency result in test [12] is “inactive”. Besides, the outcome in test [7] was inactive. In [16], the Potency is 4.33 µM (active).

On to `O=[N+]([O-])c1cc(C(F)(F)F)cc([N+](=O)[O-])c1Cl`, for which the Potency entry in [1], in test [13], in test [5], in [6], in [8] and in test [9] was “inactive” in each case. In addition, the Potency result in [11] is “inactive”. Also, the Potency in [2] is 30.8 µM (active); in [4], 13.7 µM (active); in test [10], 68.9 µM (active); in test [12], 61.4 µM (active). Besides, the compound was classed as inactive in test [7].
